These results are taken from PubChem BioAssay.

Assay [1] is described as follows: antimalarial activity against Dd2 strain (AID 2302;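 active = growth inhibition above 50% at the single 2 µM test dose, taken to imply half-maximal potency below 2 µM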;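 also: 0% = DMSO untreated growth and 100% = chloroquine plus artemisinin killed control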). The conditions noted are these: P. falciparum Dd2 in RBCs, LDH growth readout, 72 h; at 2 µM; active compounds read high.
Assay [2] can be described thus: human hepatoma cell viability loss – ATP luminescence, cytotoxicity control for P. falciparum antimalarial project, primary screen (AID 2303;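 active = inhibition above 50%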;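 also: 0% = DMSO wells and 100% = digitonin-killed cells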). The conditions noted are these: HepG2 viability, 24-48 h, at 10 µM, active compounds read high.
The target of assay [3] is L-lactate dehydrogenase (Plasmodium falciparum (isolate CDC / Honduras)) (UniProt Q27743). The assay can be described thus: PfLDH activity inhibition – cell lysate, 3D7 strain, counter-screen for P. falciparum growth inhibition project (AID 2304).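 Also: 0% = vehicle and 100% = reference inhibitor.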 The conditions noted are these: P. falciparum 3D7 crude extract, LDH APAD/NBT absorbance; at 2 µM; active compounds read high.
Assay [4] can be described thus: inhibition of 3D7 malaria parasite growth – strain 3D7 (AID 2306).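 Also: 0% = DMSO wells and 100% = chloroquine plus artemisinin control wells.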 The conditions noted are these: P. falciparum 3D7 erythrocytic growth, LDH absorbance, 72 h; at 2 µM; active compounds read high.
The target of assay [5] is Calcium-dependent protein kinase 1 (Plasmodium falciparum (isolate 3D7)) (UniProt P62344). The assay can be described thus: PfCDPK1 kinase inhibitors, biochemical, TCAMS library (AID 1159585; cut-off not given, nearly all actives have IC50 up to about 0.98 µM;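 also: inhibitors leave more ATP so luminescence rises with inhibition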). The conditions noted are these: recombinant PfCDPK1, Kinase-Glo ATP depletion luminescence.
Assay [6] addresses Plasmodium falciparum protein kinase 6 (PK6, PF3D7_1337100) (UniProt Q8IDW1). The assay is described as follows: PfPK6 kinase inhibitors, biochemical, TCAMS library (AID 1159586). The conditions noted are these: recombinant PfPK6, Kinase-Glo ATP depletion luminescence.
Assay [7] deals with Protein kinase 7 (PK7), Plasmodium falciparum 3D7 (PF3D7_0213400) (UniProt Q7YTF7). The assay is described as follows: inhibition of Plasmodium PK7 catalytic activity – biochemical, TCAMS antimalarial set, Kinase-Glo luminescence (AID 1159587). The conditions noted are these: recombinant PfPK7, Kinase-Glo ATP depletion luminescence.
For assay [8], the target named is Calcium-dependent protein kinase 4 (Plasmodium falciparum (isolate 3D7)) (UniProt Q8IBS5). The assay is described as follows: PfCDPK4 kinase inhibitors, biochemical, TCAMS library (AID 1159588; cut-off not given, nearly all actives have IC50 up to about 0.91 µM). The conditions noted are these: recombinant PfCDPK4, Kinase-Glo ATP depletion luminescence.

A number with no mark means an inactive call. For part of these data: Results with a measured potency or affinity are listed apart. Calls of active or inactive are those of the source. Unless noted, no rule for the calls is given here.

Chain of Protein kinase 7 (PK7), Plasmodium falciparum 3D7 (PF3D7_0213400) (Q7YTF7 1-343): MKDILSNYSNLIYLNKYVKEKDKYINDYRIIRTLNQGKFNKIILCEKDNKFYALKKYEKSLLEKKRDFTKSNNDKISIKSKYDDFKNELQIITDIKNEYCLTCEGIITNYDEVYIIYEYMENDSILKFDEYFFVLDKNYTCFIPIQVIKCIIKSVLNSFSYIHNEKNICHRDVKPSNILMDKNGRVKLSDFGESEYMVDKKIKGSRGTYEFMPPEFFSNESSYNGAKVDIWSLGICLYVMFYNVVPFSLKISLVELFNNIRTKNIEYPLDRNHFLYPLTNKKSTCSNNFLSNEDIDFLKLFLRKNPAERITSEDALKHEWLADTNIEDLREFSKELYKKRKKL
Chain of L-lactate dehydrogenase (Plasmodium falciparum (isolate CDC / Honduras)) (Q27743 whole entry, looked up): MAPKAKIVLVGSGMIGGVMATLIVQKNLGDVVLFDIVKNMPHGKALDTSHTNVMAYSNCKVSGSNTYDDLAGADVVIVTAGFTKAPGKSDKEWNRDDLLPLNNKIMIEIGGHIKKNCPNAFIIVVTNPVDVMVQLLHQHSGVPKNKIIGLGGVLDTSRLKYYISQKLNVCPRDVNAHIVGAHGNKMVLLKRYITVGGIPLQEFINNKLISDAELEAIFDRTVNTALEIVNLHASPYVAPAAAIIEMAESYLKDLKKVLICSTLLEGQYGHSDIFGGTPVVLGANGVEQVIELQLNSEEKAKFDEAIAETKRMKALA
Chain of Calcium-dependent protein kinase 4 (Plasmodium falciparum (isolate 3D7)) (Q8IBS5 whole entry, looked up): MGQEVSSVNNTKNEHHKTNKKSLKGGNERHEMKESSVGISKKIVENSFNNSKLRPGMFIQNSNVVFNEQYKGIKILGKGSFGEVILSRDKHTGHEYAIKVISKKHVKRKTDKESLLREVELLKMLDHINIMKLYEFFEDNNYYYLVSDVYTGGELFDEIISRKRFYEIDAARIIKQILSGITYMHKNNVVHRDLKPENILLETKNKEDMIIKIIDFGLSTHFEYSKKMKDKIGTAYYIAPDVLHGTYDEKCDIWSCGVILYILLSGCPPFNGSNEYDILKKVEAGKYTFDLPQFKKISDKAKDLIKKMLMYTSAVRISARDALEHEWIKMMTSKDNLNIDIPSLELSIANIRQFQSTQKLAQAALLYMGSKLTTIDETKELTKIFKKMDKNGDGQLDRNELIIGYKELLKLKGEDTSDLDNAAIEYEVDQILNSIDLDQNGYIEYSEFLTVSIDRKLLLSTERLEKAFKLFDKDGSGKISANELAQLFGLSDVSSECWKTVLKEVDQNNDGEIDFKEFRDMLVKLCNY
Chain of Calcium-dependent protein kinase 1 (Plasmodium falciparum (isolate 3D7)) (P62344 whole entry, looked up): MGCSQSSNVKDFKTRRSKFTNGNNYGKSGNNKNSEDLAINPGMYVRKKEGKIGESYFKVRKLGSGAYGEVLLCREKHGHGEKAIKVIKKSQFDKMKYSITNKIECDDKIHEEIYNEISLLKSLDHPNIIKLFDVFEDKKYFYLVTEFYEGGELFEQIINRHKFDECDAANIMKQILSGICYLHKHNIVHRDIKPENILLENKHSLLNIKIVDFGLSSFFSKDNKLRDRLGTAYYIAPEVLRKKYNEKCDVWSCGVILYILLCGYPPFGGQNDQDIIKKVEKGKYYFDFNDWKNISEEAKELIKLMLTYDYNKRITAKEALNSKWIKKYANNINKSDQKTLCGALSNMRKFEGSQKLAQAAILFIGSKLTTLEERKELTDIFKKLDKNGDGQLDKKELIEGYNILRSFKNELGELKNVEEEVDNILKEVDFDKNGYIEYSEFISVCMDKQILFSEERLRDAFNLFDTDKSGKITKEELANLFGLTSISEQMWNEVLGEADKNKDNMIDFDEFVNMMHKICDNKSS
Chain of Plasmodium falciparum protein kinase 6 (PK6, PF3D7_1337100) (Q8IDW1 1-305): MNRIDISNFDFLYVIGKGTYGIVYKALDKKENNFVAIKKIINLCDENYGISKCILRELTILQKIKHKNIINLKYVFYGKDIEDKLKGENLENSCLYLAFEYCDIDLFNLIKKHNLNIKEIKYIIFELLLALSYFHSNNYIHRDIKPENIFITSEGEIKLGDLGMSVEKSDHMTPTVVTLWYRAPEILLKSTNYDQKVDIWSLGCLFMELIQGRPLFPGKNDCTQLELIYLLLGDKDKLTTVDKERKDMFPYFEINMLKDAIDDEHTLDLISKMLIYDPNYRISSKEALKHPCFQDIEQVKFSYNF

On to `O=C(NC1CCN(Cc2cccc(C(F)(F)F)c2)CC1)c1ccc(-c2cccc(C(F)(F)F)c2)s1`, for which the growth inhibition was 54% (active) in assay [1] and 94% (active) in assay [4]. The inhibition in assay [2] was 36%; in assay [3], -2%. In addition, the result in assay [5], in assay [6], in assay [7] and in assay [8] was inactive.

As for `CNC(=O)CSc1nnc(-c2ccc(C)cc2)c(-c2ccc(C)cc2)n1`, the growth inhibition in assay [1] was 49%; in assay [4], 94% (active). Besides, the inhibition in assay [2] was 2%; in assay [3], -3%. Moreover, the outcome in assay [5], in assay [6], in assay [7] and in assay [8] was inactive.

Turning to `N=C(N)c1ccc(NC(=O)c2cc(Sc3ccc(O)c(C(=O)Nc4ccc(C(=N)N)cc4)c3)ccc2O)cc1`, the growth inhibition in assay [1] was 87% (active); in assay [4], 93% (active). The inhibition was 11% in assay [2] and 2% in assay [3]. Further, the outcome in assay [5], in assay [6], in assay [7] and in assay [8] was inactive.

As to `COc1ccc(NC(=O)Nc2ccc(-c3ccncc3)c(Cl)c2)cc1N1CCN(C)CC1`, the growth inhibition was 62% (active) in assay [1] and 98% (active) in assay [4]. Moreover, the values for the inhibition in assay [2] and in assay [3] were 19% and 3%, respectively. In addition, the outcome in assay [5], in assay [6], in assay [7] and in assay [8] was inactive.

Take `O=C(/C=C/c1ccc(Cl)c(Cl)c1)NCCCCCN1CCC(NC(=O)Nc2cccc(F)c2)CC1`: the values for the growth inhibition in assay [1] and in assay [4] were 6% and 100% (active), respectively. The figures for the inhibition in assay [2] and in assay [3] were 30% and 2%, respectively. Also, the outcome in assay [5], in assay [6], in assay [7] and in assay [8] was inactive.

With `Oc1ccc(CCNc2nc(NCCCOc3cc(CN4CCCCC4)ccc3F)nc(N3CCNCC3)n2)cc1`, the growth inhibition is -3% in assay [1] and 101% (active) in assay [4]. Moreover, the inhibition was 30% in assay [2] and -1% in assay [3]. Also, the outcome in assay [5], in assay [6], in assay [7] and in assay [8] was inactive.

Take `O=C(Nc1cccc(CN2CCCN(Cc3ccc(O)cc3)CC2)c1)c1ccc(-c2ccccc2)cc1`: the growth inhibition in assay [1] is 93% (active); in assay [4], 100% (active). Also, the inhibition is 33% in assay [2] and -8% in assay [3]. Further, the outcome in assay [5], in assay [6], in assay [7] and in assay [8] was inactive.

On to `OC(CNc1ccnc(Nc2cccc(OCCCN3CCOCC3)c2)n1)c1ccccc1` (centres undefined), for which the values for the growth inhibition in assay [1] and in assay [4] were 25% and 97% (active), respectively. The inhibition in assay [2] is 48%; in assay [3], -4%. Also, the result in assay [5], in assay [6], in assay [7] and in assay [8] was inactive.

As to `COc1cc(CNCCC(C)C)ccc1OCc1cccc(COc2ccc(CNCCC(C)C)cc2OC)c1`, the growth inhibition in assay [1] is 20%; in assay [4], 99% (active). In addition, the values for the inhibition in assay [2] and in assay [3] were 97% (active) and 6%, respectively. Also, the result in assay [5], in assay [6], in assay [7] and in assay [8] was inactive.

For the molecule `O[C@@H](c1cccc2ccccc12)[C@@H]1CN(CCc2ccccc2)CC[C@@]1(O)c1ccccc1`, the values for the growth inhibition in assay [1] and in assay [4] were 101% (active) and 99% (active), respectively. The inhibition in assay [2] and in assay [3] was -2% each time. Further, the outcome in assay [5], in assay [6], in assay [7] and in assay [8] was inactive.

In the case of `C/C=C/COc1ccc(-c2c(C)[nH]c(C)c(Cl)c2=O)cc1`, the growth inhibition in assay [1] and in assay [4] was 97% (active) in each case. The inhibition was 0% in assay [2] and 2% in assay [3]. In addition, the outcome in assay [5], in assay [6], in assay [7] and in assay [8] was inactive.

`O=C(Nc1ccc2nc(-c3ccc4nc(NC(=O)C5CCCCC5)sc4c3)[nH]c2c1)C1CCCCC1`: the growth inhibition in assay [1] was 68% (active); in assay [4] it was 100% (active). Besides, the inhibition in assay [2] was 84% (active); in assay [3], -9%. Also, the outcome in assay [5], in assay [6], in assay [7] and in assay [8] was inactive.

On to `COc1ccc(-c2cnc3[nH]cc(-c4ccc(C(=O)O)cc4)c3c2)cn1`, for which the growth inhibition in assay [1] was 99% (active); in assay [4] it was 95% (active). The inhibition was 35% in assay [2] and -1% in assay [3]. The outcome in assay [5], in assay [6], in assay [7] and in assay [8] was inactive.

Take `c1cc(CN2CCN(c3ccncc3)CC2)cc(-c2cccc(-c3nc4ccccc4[nH]3)c2)c1`: the growth inhibition was 98% (active) in assay [1] and 102% (active) in assay [4]. Also, the inhibition was 35% in assay [2] and 3% in assay [3]. Moreover, the result in assay [5], in assay [6], in assay [7] and in assay [8] was inactive.

As to `CCn1cc(C=C2Oc3c(ccc(O)c3CN3CCCCC3)C2=O)c2cc(OC)ccc21`, the growth inhibition in assay [1] and in assay [4] was 99% (active) in each case. The inhibition in assay [2] was -9%; in assay [3], -1%. The outcome in assay [5], in assay [6], in assay [7] and in assay [8] was inactive.

With `COc1ccc(-c2csc3ncnc(Cl)c23)cc1`, the values for the growth inhibition in assay [1] and in assay [4] were 97% (active) and 96% (active), respectively. In addition, the inhibition in assay [2] was -15%; in assay [3], 5%. For the same molecule, the outcome in assay [5], in assay [6], in assay [7] and in assay [8] was inactive.

On to `Cc1ccc(NC(=O)Nc2ccc(Cl)c(C(F)(F)F)c2)cc1-c1ccc(C(=O)Nc2ccncc2)cc1`, for which the growth inhibition in assay [1] and in assay [4] was 99% (active) in each case. The inhibition is 77% (active) in assay [2] and 3% in assay [3]. The result in assay [5], in assay [6], in assay [7] and in assay [8] was inactive.

On to `CC(C)(C)c1ccc(S(=O)(=O)Nc2ccccc2N2CCOCC2)cc1`, for which the growth inhibition in assay [1] was 60% (active); in assay [4], 90% (active). Moreover, the inhibition in assay [2] was 11%; in assay [3] it was 1%. Moreover, the outcome in assay [5], in assay [6], in assay [7] and in assay [8] was inactive.
